Pf apPOL inh = Pf-apPOL DNA polymerase inhibition; Recombinant Pf-apPOL, molecular beacon fluorescence, 1.5 h; inhibition, % at 10 µM; 0.25% of 210,000 active
mHTT CaM bind = inhibitors of human mutant huntingtin-calmodulin interaction | AlphaScreen His-mHTT/GST-CaM binding, luminescence | inhibition, % at 15 µM | 3.6% of 190,000 active
Large screens that a line does not name were inactive; ! = a repeat was not active. Most compounds without a hit are left out; they make up all but 3.6% or so of the library. Rule as the data show it: active = inhibition above about 50%; inactive = the rest.

COc1cccc(/C=C2N=C(/C=C/c3cccc([N+](=O)[O-])c3)OC\2=O)c1	none
Cc1cccc(NC(=O)c2sc3nc(-c4ccccc4)cn3c2C)n1	mHTT CaM bind 50.0
CC(C)c1ccc(/C=C2\Sc3ccccc3C2=O)cc1[N+](=O)[O-]	none
CCc1nc(SCC(=O)c2ccc(OC)cc2)n[nH]1	none
CCn1c(CCNC(=O)c2ccccc2)nc2c(C)cccc2c1=O	none
O=[N+]([O-])c1cccc(N=Cc2cccc([N+](=O)[O-])c2O)c1	none
CCN1Cc2nnn(Cc3ccccc3)c2-c2cc(F)ccc2S1(=O)=O	mHTT CaM bind 94
CCOc1cc2c(cc1OCC)C1CC(=O)N(c3ccccc3C)C(=O)N1CC2 (stereo unspecified)	none
CCCC(=O)N1CCCC(c2ccnc(-c3ccc(F)cc3)n2)C1 (stereo unspecified)	none
CNC(=O)c1cc(-c2cccc(F)c2)nc2ccccc12	none
CC(O)(CNC(=O)C(=O)Nc1ccc(OC(F)(F)F)cc1)c1cccs1 (stereo unspecified)	none
Cc1c(NC(=O)c2ccccc2F)cccc1-c1nc2cc(Cl)ccc2o1	none
COc1ccc(NCN2C(=O)S/C(=C\c3ccccc3OC)C2=O)cc1	mHTT CaM bind 52.0
CN(C1CCCCC1)S(=O)(=O)c1ccc(C(=O)Nc2nc(-c3ccccn3)cs2)cc1	mHTT CaM bind 99
O=C(NC1CCN(Cc2ccccc2)CC1)c1cc(=O)c(OCc2ccccc2)co1	none
O=C(CSc1nc(-c2ccccc2)cn1-c1ccccc1F)Nc1ccccc1	mHTT CaM bind 54
CN(C)c1ccc(/C=C/C=C/c2cccc[n+]2C)cc1	none
O=C1NC(c2ccccc2F)Nc2sc3c(c21)CCCC3 (stereo unspecified)	none
COc1ccccc1-c1noc(C2CCCN2C(=O)c2n[nH]c3ccccc23)n1 (stereo unspecified)	none
COc1ccc(/C=C2\CCCC(C(=O)C(F)(F)F)=C2O)cc1	mHTT CaM bind 55.0
COc1ccc(Cl)cc1C(=O)Nc1ccc(F)cc1	none
O=C(CN1C(=O)/C(=C/c2ccc(Cl)cc2)Sc2ccccc21)NCCN1CCCC1	none
COc1ccc(C(=O)N2CCC(n3c(-c4ccoc4)nc4cccnc43)C2)cc1F (stereo unspecified)	mHTT CaM bind 63
COc1ccc(C(C[N+](=O)[O-])c2c[nH]c3ccccc23)cc1 (stereo unspecified)	none
CCCOc1ccccc1/C=c1\sc2nc(-c3ccccc3)nn2c1=O	none
COc1cccc(C2C=C(c3ccc(C)cc3)Nc3ncnn32)c1OC (stereo unspecified)	none
CCn1cnnc1C1CCCCN1C(=O)CCc1c[nH]c2ccccc12 (stereo unspecified)	mHTT CaM bind 56
CCN1CCN(Cc2c(O)ccc3c2OC(=Cc2cc(Cl)cc4c2OCOC4)C3=O)CC1	mHTT CaM bind 54.9
CCCNC(=O)Nc1cccnc1N1CCC(C(=O)N(CC)CC)CC1	none
O=C(Nc1ccccc1[N+](=O)[O-])c1ccc(Cl)c(S(=O)(=O)Nc2ccc(Cl)cc2)c1	mHTT CaM bind 86
CC(=O)N1CCc2sc(S(=O)(=O)Nc3ccc(C)cc3)cc2C1	none
CC(C)C1C(=O)N(Cc2cn(CCC3OCCCO3)nn2)CCS(=O)(=O)N1Cc1ccc(-c2ccc(F)cc2)cc1 (stereo unspecified)	mHTT CaM bind 70
CC1CCCN(C2CCN(Cc3ccccn3)CC2)C1 (stereo unspecified)	none
Cc1ccc(Nc2cc(C)nc3ccnn23)cc1	none
COc1ccc2oc(=Nc3ccccc3F)c(C(N)=O)cc2c1	none
C=CCn1c(=O)c(C(=O)Nc2ncccc2C)c(O)c2ccccc21	mHTT CaM bind 98.0
Cc1[nH]nc2c1C(c1ccccc1)C(C#N)=C(N)O2 (stereo unspecified)	none (no result: mHTT CaM bind)
Cc1cc(C)cc(N(CC(=O)Nc2ccc(F)c(Cl)c2)S(C)(=O)=O)c1	mHTT CaM bind 56.4
O=C1C(=Nc2ccc(F)c(Cl)c2)c2ccccc2N1CN1CCCCC1	none
Cc1cc(C)c(S(=O)(=O)n2nnc3ccccc32)c(C)c1	none
CC(=O)n1cc(/C=C2\C(=O)NN(c3ccccc3)C2=O)c(-c2ccc(F)cc2)n1	mHTT CaM bind 54
Cc1nnc(NC(=O)CSc2nnc(-c3ccco3)c(-c3ccco3)n2)s1	mHTT CaM bind 67
CCC1=NN(C(=O)COc2ccccc2C)C(O)(C(F)(F)F)C1 (stereo unspecified)	none
COc1ccc(-c2ccc3ccccc3[o+]2)cc1OC	none
C=CCOc1nc2c(c(=O)n(C)c(=O)n2C)n1C	mHTT CaM bind 100!
O=C(Nc1cccc(-c2nc3ccccc3[nH]2)c1)c1ccc(Br)o1	Pf apPOL inh 102
Cc1cccc(NC(=O)c2cc(Br)ccc2Cl)n1	none
C=CCN1N=C(NC(=O)c2cccc(Br)c2)SC=C1c1ccccc1	mHTT CaM bind 55
COc1ccc(C2CC(=O)C3=C(C2)Nc2ccccc2NC3c2ccc(C)s2)cc1OC (stereo unspecified)	none
Cc1ccc(N=Cc2cc3c(cc2[N+](=O)[O-])OCO3)c(C)c1	mHTT CaM bind 76
CCn1cnnc1C1CCN(C(=O)Cc2ccccc2OC)CC1	none
Cc1ccc(CN2C(=O)C(=O)c3cc(Cl)ccc32)cc1	mHTT CaM bind 62
COc1ccccc1NS(=O)(=O)c1ccc(Cl)c(C(=O)Nc2cccc([N+](=O)[O-])c2)c1	none
COc1ccc(NC(=O)c2cc3c(n2C)CCN(Cc2ccc(C)cc2)C3)cc1OC	mHTT CaM bind 50
Cc1cccc(N2CCN(C(=O)c3noc4c3CCCC4)CC2)c1C	none
O=C(c1ccccc1)N1CCCC2(C1)Nc1ccccc1NC2=NC1CCCC1 (stereo unspecified)	none
CC(C)(C)c1ccc(OCC(O)CN2CCN(Cc3ccc4c(c3)OCO4)CC2)cc1 (stereo unspecified)	none
CCSC1=C(C#N)C(Cc2ccccc2)C2=C(CCCC2=O)N1 (stereo unspecified)	none
COc1ccc(-c2coc3c4c(ccc3c2=O)OCN(C2CC(C)(C)NC(C)(C)C2)C4)cc1OC	none
O=C(Nc1ccc2c(c1)CN(C(=O)c1ccco1)CC2)NC1CCCCC1	none
O=C(O)CCCC(=O)Nc1nccs1	none
CC1(c2ccccc2)CC(C)(C)N2C(=O)C(=O)c3cccc1c32 (stereo unspecified)	mHTT CaM bind 80.0
Oc1c(C(Nc2ccccn2)c2ccc(Br)cc2)ccc2cccnc12 (stereo unspecified)	mHTT CaM bind 94
CCCCN(C)S(=O)(=O)c1ccc(C(=O)Nc2nc3c(s2)Cc2ccccc2-3)cc1	none
O=C(c1ccc(N2CCNC(c3ccccc3)C2)nc1)N1CCCC1 (stereo unspecified)	none
COc1ccc(Cl)cc1NC(=O)N1CCN(Cc2nc(-c3ccco3)cs2)CC1	mHTT CaM bind 64
COc1ccc(S(=O)(=O)N2CC=C(c3cn(C)c4ncccc34)CC2)cc1Cl	none
O=C(Nc1ccc(Cl)c(C(=O)c2ccccc2)c1)c1cc(=O)c2ccccc2o1	none
CC(=O)Nc1nonc1N1C(=N)S/C(=C\c2ccc(-c3ccccc3F)o2)C1=O	none
Cc1cc(C)cc(N2CC(C(=O)N(C)Cc3ccccc3)CC2=O)c1 (stereo unspecified)	none
Cc1ccc(NC(=O)CCCn2nc(C)c([N+](=O)[O-])c2C)cc1C	none

Screens as filed in PubChem BioAssay.
